A selection: hits, their analogues and other compounds. The true share with any hit is near 1.1%.
NR2F2 inh: NR2F2 transcriptional activity inhibitors, primary screen, cell-based, luciferase reporter, HEK293T, luminescence; COUP transcription factor 2 (Homo sapiens), P24468; HEK293T NGFI-A luciferase reporter; inhibition, % at 8.6 µM; 370,000 tested, 0.7% active;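 active means inhibition above a per-plate cutoff, mean inhibition of test wells between control levels plus 3 SD, cut at about 38% in these data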;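 further: cells cotransfected with COUP-TFII expression vector driving the NGFI-A reporter; 0% = median of COUP-TF2 test wells and 100% = reporter-only cells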
Target sequence (P24468 whole entry, looked up): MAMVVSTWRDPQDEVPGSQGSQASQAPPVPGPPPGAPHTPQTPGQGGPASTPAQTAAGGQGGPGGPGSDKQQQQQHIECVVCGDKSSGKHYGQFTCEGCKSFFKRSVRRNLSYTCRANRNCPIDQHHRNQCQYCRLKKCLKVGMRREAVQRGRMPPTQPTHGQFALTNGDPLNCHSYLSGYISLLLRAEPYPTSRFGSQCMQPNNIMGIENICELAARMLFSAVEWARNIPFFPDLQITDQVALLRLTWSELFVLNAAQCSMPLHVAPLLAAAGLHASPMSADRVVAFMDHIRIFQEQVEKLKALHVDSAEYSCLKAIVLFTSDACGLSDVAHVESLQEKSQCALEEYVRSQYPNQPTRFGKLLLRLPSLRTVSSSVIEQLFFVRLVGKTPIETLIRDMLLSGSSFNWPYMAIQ
NCOA2 inhibitor: inhibition of GAL4-SRC2 driven luciferase reporter, primary screen, SRC2 inhibitor project, cell-based, luminescence; Nuclear receptor coactivator 2 (Homo sapiens), Q15596; HEK293 GAL4-SRC2 luciferase reporter; inhibition, % at 9 µM; 370,000 tested, 0.17% active;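 active means inhibition above the mean inhibition of all tested compounds plus 3 SD, set per campaign, cut at about 52% in these data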;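 further: 0% = DMSO treated cells and 100% = cells given Gossypol at 36 µM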
GalR3 antag: GalR3 antagonists in HEK293 cells, primary screen, cell-based, fluorescence readout; Galanin receptor type 3 (Homo sapiens), O60755; HEK293 GalR3-CNG cAMP membrane potential fluorescence; galR3 body fused to GalR1 C-terminus; inhibition, % at 3 µM; 360,000 tested, 0.44% active;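 active means inhibition above the screen-wide average plus 3 SD, cut at about 13% in these data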;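 further: forskolin and galanin both at EC90 stimulate the cells; cAMP rise reported by CNG channel membrane potential dye signal; 0% = forskolin plus galanin with DMSO and 100% = forskolin alone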
SRC1 inh: SRC1 coactivator transcriptional activity inhibitors, primary screen, cell-based, luminescence | inhibition, % at 3.6 µM | HEK293 GAL4-SRC1 luciferase reporter | Nuclear receptor coactivator 1 (Homo sapiens), Q15788 | 360,000 tested, 0.12% active;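 active means inhibition above the campaign mean plus 3 SD, with each screening campaign given its own cutoff, cut at about 60% in these data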;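 further: 0% = DMSO treated cells and 100% = gossypol at 36 µM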
NR5A2 inv ag: LRH-1 (NR5A2) inverse agonists, primary screen, cell-based, luminescence, HEK293T, StAR-luciferase reporter; Nuclear receptor subfamily 5 group A member 2 (Homo sapiens), O00482; inhibition, % at 3.6 µM; LRH-1 transfected, 24 h; 360,000 tested, 0.13% active; AID 602396, 2012;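 active means inhibition above the mean inhibition of all tested compounds plus 3 SD, cut at about 73% in these data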;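 further: 0% = DMSO wells and 100% = reporter-only cells lacking LRH-1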
NCOA3 inh: SRC3 coactivator transcriptional activity inhibitors, primary screen, cell-based, luminescence; HEK293 GAL4-SRC3 luciferase reporter; inhibition, % at 3.6 µM; AID 588352, 2011; Nuclear receptor coactivator 3 (Homo sapiens), Q9Y6Q9; 360,000 tested, 0.17% active;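 active means inhibition above a per-campaign cutoff, the mean of all compounds plus 3 SD, cut at about 60% in these data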;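 further: 0% = DMSO-treated cells and 100% = gossypol-treated cells at 36 µM; higher means less SRC3-driven luciferase light from the GAL4 reporter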
Gal4-VP16 ctr: Gal4-VP16 luciferase reporter inhibitors, counter-screen for COUP-TFII antagonist project, cell-based, luminescence, HEK293 | AID 687007, 2013 | inhibition, % at 8.5 µM | shares compounds with NR2F2 inh | 2,500 tested, 25% active; in the data active means inhibition above about 13%
NR2F2 inh conf: NR2F2 transcriptional activity inhibitors, confirmation, cell-based, luciferase reporter, HEK293, triplicate; shares compounds with NR2F2 inh; HEK293 NGFI-A luciferase reporter, luminescence; inhibition, % at 8.5 µM; 2,500 tested, 45% active;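 active means mean inhibition over three repeats above a set limit taken from the earlier primary screen, cut at about 38% in these data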;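 further: 100% = cells given the luciferase reporter alone without the COUP-TF2 vector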
* marks the source's active call; other numbers are inactive results; . = not tested or not shown.

SMILES	NR2F2 inh	NCOA2 inhibitor	GalR3 antag	SRC1 inh	NR5A2 inv ag	NCOA3 inh	Gal4-VP16 ctr	NR2F2 inh conf
CCN(CC)S(=O)(=O)c1ccc(Cl)c(NC(=S)NC(=O)C2CCCC2)c1	44*	21	0	5	10	-1	2	21
Cc1ccc(S(C)(=O)=NC(=O)NC(=O)c2c(Cl)cccc2Cl)cc1 (stereo not drawn)	12	-20	1	12	6	-4	.	.
Cc1cc(-c2ccc(C)c(S(=O)(=O)NCC3CCN(Cc4cccc(F)c4)CC3)c2)on1	-4	2	-7	-4	7	-1	.	.
O=C(Nc1ccc(Cl)cc1)O[C@@H]1CC[C@@]23CCCN2C(=O)CCC[C@H]3C1	6	.	.	.	.	.	.	.
COc1cc(/C=C/C(=O)c2ccc3c(c2)OCCO3)cc(Br)c1OCC(=O)N(C)C	38*	55*	-3	11	28	50	31*	20
COc1ccc(/C=N/NC(=O)c2ccc(-c3ccccc3)cc2)cc1O	7	6	0	-6	19	8	.	.
COC(=O)[C@]12C[C@H](CC(=O)NCc3ccc(C)o3)C(=O)N(Cc3ccccc3)C1=C[C@H](COCc1ccccc1)O[C@@H]2C	-5	8	.	.	.	.	.	.
O=C(Nc1ccc(N2CCN(C(=O)c3ccccc3)CC2)c(Cl)c1)c1ccc(Br)o1	40*	-14	-5	-1	12	-13	4	20
CN(c1ccc(C(=O)N2CCN(Cc3ccccc3)CC2)cc1)S(=O)(=O)c1ccccc1	19	4	-9	6	11	-3	.	.
Cc1nc(SCC(=O)N2CCCCCC2)c2c(=O)n(C)c(=O)n(CC(C)C)c2n1	42*	18	-3	16	16	15	0	23
C#CCN(C[C@@H]1[C@@H](OC(=O)NCc2ccccc2F)[C@@H](OC(=O)NCc2ccccc2F)Cn2c(=O)ccc(=O)n21)S(=O)(=O)c1ccc(C)cc1	63*	22	-5	5	25	36	23*	37
CN1Cc2sc(NC(=S)NC(=O)c3ccccc3)c(C#N)c2CC1(C)C	40*	43	2	.	.	.	7	69*
O=C(NC1=N[C@@]2(C=C3CCCCC3n3c(=O)n(-c4ccccc4)c(=O)n32)[C@H](Cc2ccccc2)N1Cc1ccccc1)c1ccccc1 (stereo partly drawn)	-8	4	.	.	.	.	.	.
O=C(Nc1cccc(S(=O)(=O)N2CCCCCC2)c1)c1ccc(Cl)nc1	41*	21	-4	12	6	11	-2	5
COc1ccc(-c2coc3c(C(=O)Nc4cccnc4)cccc23)c(C)c1	55*	-3	-7	-4	-2	-13	-16	18
O=C(CCCN1C(=O)/C(=C/c2ccccc2Cl)SC1=S)NNC(=O)c1cccnc1	54*	79*	3	18	20	18	3	16
Cc1ccccc1C(=O)NC1CCCCN(C)C1=O (stereo not drawn)	-16	14	-5	.	.	.	.	.
O=C(OCc1cn(Cc2ccccc2F)nn1)N1CCCC1	4	2	.	.	.	.	.	.
CCN1CCCCC(NC(=O)c2ccc(F)c(F)c2)C1=O (stereo not drawn)	-17	-50	.	.	.	.	.	.

High-throughput results as filed in PubChem BioAssay.
